In PubChem BioAssay AID1970 (National Center for Advancing Translational Sciences (NCATS), 2009):
Results filed as inconclusive are left out. Calls of active or inactive are those of the source. Calls come from the whole dose curve; as a rule, active = well fitted inhibition curve with a large enough effect; inconclusive = small, poorly fitted or top-dose-only effect; inactive = flat fitted curve, though single readings scatter.

The molecules below were run against Dual specificity protein kinase CLK4 (Homo sapiens) (UniProt Q9HAZ1) (assay: Confirmation Assay for Inhibitors of CDC-like Kinase 4 (Kinase-Glo Assay)). Conditions: recombinant Clk4, Kinase-Glo ATP depletion luminescence; series mostly up to 47.7 µM.
Procedure: NIH Molecular Libraries Probe Production Centers Network [MLPCN] NIH Chemical Genomics Center [NCGC] MLPCN Grant: 1R03MH084827-01 Assay Submitter (PI): Tom Misteli NCGC Assay Overview: Clk4 (Invitrogen, cat# PV3839) was assayed using ATP and the RS repeat peptide (AnaSpec cat # 61722) as substrates. Following the Clk4 reaction, the remaining ATP levels were detected using Promega Kinase-Glo technology wherein the remaining ATP from the kinase reaction is detected using Ultra-Glo luciferase and D-luciferin which generates a bioluminescence signal from the ATP.
NCGC Assay Protocol Summary: Two uL/well of substrate-buffer solution (100 uM RS peptide, 1 uM ATP, 25 mM Tris pH7.5, 10 mM MgCl2, 0.5 mM EGTA, 2.5 mM DTT, 0.01% Triton X-100 final concentration) was dispensed into 1536-well, assay plates (Greiner, solid white medium-binding plates) with Aurora Discovery BioRAPTR Flying Reagent Dispenser (FRD; Beckton-Dickenson). Using a Kalypsys pin tool equipped with a 1536-pin tool, 23 nL of compound solution was transferred to the assay plate. One uL/ well Clk4-buffer solution (25 nM Clk4, 25 mM Tris pH 7.5, 10 mM MgCl2, 0.5 mM EGTA, 2.5 mM DTT, 0.01% Triton X-100, final concentrations) was then added using the FRD yielding a total kinase reaction volume of 3 uL/ well. After 4.5 hours of room temperature incubation, 3 uL Kinase-Glo reagent was added for a final assay volume of 6 uL/ well. Luminescence was detected with the ViewLux plate reader (Perkin Elmer, Waltham, MA) after 5 min incubation using a 5 second exposure time and 2x binning.

Chain of Dual specificity protein kinase CLK4 (Homo sapiens) (Q9HAZ1 whole entry, looked up): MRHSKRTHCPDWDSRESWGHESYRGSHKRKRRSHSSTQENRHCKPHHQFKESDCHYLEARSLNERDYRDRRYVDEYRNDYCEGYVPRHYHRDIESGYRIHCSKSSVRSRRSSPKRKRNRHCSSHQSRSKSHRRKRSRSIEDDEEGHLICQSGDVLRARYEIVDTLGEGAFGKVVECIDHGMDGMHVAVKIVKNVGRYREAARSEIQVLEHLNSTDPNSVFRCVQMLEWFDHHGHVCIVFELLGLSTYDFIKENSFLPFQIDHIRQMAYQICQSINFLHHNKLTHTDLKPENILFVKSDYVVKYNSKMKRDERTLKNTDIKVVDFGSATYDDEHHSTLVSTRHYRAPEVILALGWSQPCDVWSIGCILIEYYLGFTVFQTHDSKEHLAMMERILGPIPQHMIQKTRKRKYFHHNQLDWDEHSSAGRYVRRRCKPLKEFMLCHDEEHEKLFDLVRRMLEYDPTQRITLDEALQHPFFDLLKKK

Potency, active:
Cn1cncc1CNc1ncnc2ccc(-c3ccc4c(c3)OCO4)cc12 75.2 nM
Cc1csc(CNc2ncnc3cc(-c4ccc5c(c4)OCO5)ccc23)n1 8440 nM
c1csc(CNc2ncnc3cc(-c4ccc5c(c4)OCO5)ccc23)c1 11900 nM
CCOC(=O)c1ccc(-c2ccc3ncnc(NCCc4cnc[nH]4)c3c2)o1 92.3 nM
c1csc(CNc2ncnc3ccc(-c4ccc5c(c4)OCCO5)cc23)c1 112 nM
Cc1cccc(CNc2ncnc3ccc(-c4ccoc4)cc23)c1 199 nM
c1nc(NCc2ccoc2)c2cc(-c3ccc4c(c3)OCO4)ccc2n1 37.7 nM
CC(C)(C)CNc1ncnc2ccc(-c3ccc4c(c3)OCO4)cc12 32.4 nM
Cc1cccc(CNc2ncnc3ccc(-c4cccc(C)c4)cc23)c1 8910 nM
c1nc(NCC2CCCO2)c2ccc(-c3ccc4c(c3)OCO4)cc2n1 (stereo not given) 8440 nM
Fc1cccc(CNc2ncnc3ccc(-c4ccc5c(c4)OCO5)cc23)c1 100 nM
Cc1cccc(CNc2ncnc3ccc(-c4ccc5c(c4)OCCO5)cc23)c1 501 nM
Cc1csc(CNc2ncnc3ccc(-c4ccoc4)cc23)c1 355 nM
c1nc(NCCc2cnc[nH]2)c2ccc(-c3ccc4c(c3)OCO4)cc2n1 10600 nM
CCOC(=O)c1ccc(-c2ccc3ncnc(NCc4cccs4)c3c2)o1 116 nM
CN1CCCC1CCNc1ncnc2ccc(-c3ccc4c(c3)OCO4)cc12 (stereo not given) 923 nM
COc1cccc(-c2ccc3ncnc(NCc4cc(C)cs4)c3c2)c1 794 nM
Cn1ccc2cc(-c3ccc4ncnc(NCc5cccnc5)c4c3)ccc21 12600 nM
c1csc(CCNc2ncnc3ccc(-c4ccc5c(c4)OCO5)cc23)c1 46.3 nM
Cc1ccc(CNc2ncnc3ccc(-c4ccoc4C)cc23)o1 368 nM
Cc1nc(CNc2ncnc3ccc(-c4oc(-c5ccccc5)nc4C)cc23)cs1 2320 nM
c1nc(NCc2ccc3c(c2)OCO3)c2cc(-c3ccoc3)ccc2n1 631 nM
O=C(O)c1ccc(-c2ccc3ncnc(NCCc4cnc[nH]4)c3c2)o1 923 nM
CN(C)CCNc1ncnc2ccc(-c3ccc4c(c3)OCO4)cc12 463 nM
Cc1csc(CNc2ncnc3ccc(-c4ccc5c(c4)OCO5)cc23)n1 37.7 nM
CN(Cc1cncn1C)c1ncnc2ccc(-c3ccc4c(c3)OCO4)cc12 292 nM
c1cncc(CNc2ncnc3ccc(-c4ccc5c(c4)OCCO5)cc23)c1 447 nM
Cn1cnc(CCNc2ncnc3ccc(-c4ccc5c(c4)OCO5)cc23)c1 232 nM
Cc1nc(CNc2ncnc3ccc(-c4ccoc4C)cc23)cs1 823 nM
Cc1ccc(CNc2ncnc3cc(-c4ccc5c(c4)OCO5)ccc23)o1 5980 nM
CCCN(Cc1cccs1)c1ncnc2ccc(-c3ccc4c(c3)OCO4)cc12 116 nM
c1nc(NCC2CCOC2)c2cc(-c3ccc4c(c3)OCO4)ccc2n1 (stereo not given) 58.2 nM
c1cncc(CNc2ncnc3ccc(-c4ccoc4)cc23)c1 631 nM
Fc1cccc(CNc2ncnc3ccc(-c4ccoc4)cc23)c1 3160 nM
c1nc(NCCc2cnc[nH]2)c2cc(-c3ccoc3)ccc2n1 412 nM
Cc1nc(CN(C)c2ncnc3ccc(-c4ccc5c(c4)OCO5)cc23)cs1 33.6 nM
Cc1csc(CNc2ncnc3ccc(-c4cccc(Cl)c4)cc23)c1 7940 nM
c1nc(N2CCC(N3CCCC3)CC2)c2cc(-c3ccc4c(c3)OCO4)ccc2n1 4630 nM
CCN(CCc1cn(C)cn1)c1ncnc2ccc(-c3ccc4c(c3)OCO4)cc12 519 nM
Cc1nc(CN(C)c2ncnc3cc(-c4ccc5c(c4)OCO5)ccc23)cs1 5330 nM
